# Source: PubChem BioAssay (Tox21)
# Several values for one entry are separate records, joined by “and”; a condition that tells them apart may be missing. Identical values can stand only once. Inconclusive results are not listed. Where a call stands in place of a potency, no number is given. A structure can be active in one record and inactive in another. Activity calls are given as the source filed them. Unless noted, the call rests on the fitted dose curve; in most records, active means well fitted curve in the direction sought with a large enough effect in the repeat runs; inconclusive means weak or mixed curves; inactive means no such curve, though single readings can be large; an effect the other way counts as inactive or inconclusive.
# Key:
# [1] = target: Thyrotropin receptor (Homo sapiens) (UniProt P16473); experiment: qHTS assay to identify small molecule agonists of the thyroid stimulating hormone receptor (TSHR) signaling pathway (AID 1224843; calls by dose curve; further: nearly all actives have a fitted effect of over 45% in size)
# Procedure, shortened: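 Screening of the Tox21 10K collection used HEK293 cells engineered with TSHR at 800 cells per well. After a 30-min room-temperature compound exposure, HTRF cAMP reagents were added and fluorescence recorded 1 h later.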
# [2] = qHTS assay to identify small molecule agonists of the hypoxia (HIF-1) signaling pathway - cell viability counter screen (AID 1224844; calls by dose curve; further: nearly all actives have a fitted effect of over 50% in size)
# Procedure, shortened: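 HRE-bla ME-180 cells, 2,000/well in 0.5% dialyzed FBS medium, treated 17 h at 37C with compounds. Viability read in the same wells as the bla reporter, by CellTiter-Glo luminescence after 30 min at room temperature.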
# [3] = qHTS assay to identify small molecule agonists of H2AX (AID 1224845; active means well fitted activation curve with a large enough effect in the signal ratio in the repeat runs, not every such curve was filed as active; the % refers to the signal ratio)
# Procedure, shortened: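 Phospho-H2AX Ser139 measured by HTRF (ex 320 nm; em 665 and 620 nm) after 24 hr antibody incubation. Compounds, 15 concentrations, 0.76% DMSO, were applied to CHO-K1 cells for 3hr at 37C before lysis.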
# [4] = qHTS assay to identify small molecule agonists of the hypoxia (HIF-1) signaling pathway (AID 1224846; active means well fitted activation curve with a large enough effect in the signal ratio in the repeat runs, not every such curve was filed as active; the % refers to the signal ratio)
# Procedure, shortened: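 HRE-bla ME-180 beta-lactamase reporter cells in medium with 0.5% dialyzed FBS, pre-incubated 5 h then exposed to compounds 17 h at 37C, 5% CO2; reporter induction read with CCF4-AM FRET substrate.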
# [5] = qHTS assay to identify small molecule agonists of H2AX - cell viability counter screen (AID 1224847; calls by dose curve; further: nearly all actives have a fitted effect of over 30% in size; further: potency means the concentration at half of the fitted maximal effect)
# Procedure, shortened: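 Cells plated first: CHO-K1, 1000 per well in 10% FBS medium, incubated overnight at 37C. Then 15-point compound titration added (final DMSO 0.76%) for 3 hr. Finally CellTiter-Glo added and luminescence read.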
# [6] = qHTS assay to identify small molecule antagonists of the estrogen related receptor (ERR) signaling pathway from Tox21 library (AID 1224848); further: nearly all actives have a fitted effect of over 50% in size; further: potency means the concentration at half of the fitted maximal effect
# Procedure, shortened: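 Antagonist-mode screen of the Tox21 10K library in an NTP-provided ERR reporter cell line; 18 h compound exposure at 37 C, luminescence measured with ONE-Glo.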
# [7] = qHTS assay to identify small molecule agonists of the estrogen related receptor (ERR) signaling pathway from Tox21 library (AID 1224849; calls by dose curve; further: nearly all actives have a fitted effect of over 15% in size); settings: ERR reporter cell line, ONE-Glo luciferase, 18 h; at 92.4 µM (top of the series) unless noted
# Procedure, shortened: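 ERR reporter cells (NTP line) pre-incubated 6 hours at 37 C, then exposed to compounds for 18 hours at 37 C. ONE-Glo luciferase luminescence was read after 30 minutes at room temperature.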
# [8] = qHTS RealTime-Glo MT Cell Viability Assay in HepG2 cells - 24 hour (AID 1224867); further: nearly all actives have a fitted effect of over 50% in size
# Procedure, shortened: (§1)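 HepG2 suspension premixed with RealTime-Glo reagents is plated at 600 cells per well and left 5 h at 37 C/5% CO2. Compounds in DMSO then go in, and bioluminescence reflecting viable cell number is recorded over 40 h.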
# [9] = qHTS RealTime-Glo MT Cell Viability Assay in HEK293 cells - 32 hour (AID 1224868); further: top concentration of the series differs between compounds; nearly all actives have a fitted effect of over 50% in size
# Procedure, shortened: (§2)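 Reads taken at 0, 8, 16, 24, 32 and 40 h from the same wells. HEK293 cells (600/well) carried RealTime-Glo reagents from seeding, with compound added after a 5 h settle at 37 C.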
# [10] = A CellTox Green Cytotoxicity Assay to monitor cytotoxicity in HEK293 cells - 0 hour (AID 1224869); further: nearly all actives have a fitted effect of over 50% in size
# Procedure, shortened: (§3)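 HEK293 cells, 600/well, were preincubated 5 hours and then exposed to compounds at 37 C for up to 40 hours. A cell-impermeant cyanine dye staining dead-cell DNA was read by fluorescence at 0, 8, 16, 24, 32 and 40 h time points.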
# [11] = qHTS RealTime-Glo MT Cell Viability Assay in HepG2 cells - 40 hour (AID 1224870); further: nearly all actives have a fitted effect of over 50% in size
# Procedure, shortened: (§4)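 Real-time viability: cells seeded at 600 per well together with NanoLuc and cell-permeant prosubstrate, compounds added after 5 h incubation. Luminescence tracked at 0, 8, 16, 24, 32 and 40 h of exposure.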
# [12] = A CellTox Green Cytotoxicity Assay to monitor cytotoxicity in HEK293 cells - 40 hour (AID 1224871); further: nearly all actives have a fitted effect of over 45% in size; further: potency means the concentration at half of the fitted maximal effect
# Procedure, shortened: as §3
# [13] = qHTS RealTime-Glo MT Cell Viability Assay in HEK293 cells - 16 hour (AID 1224872)
# Procedure, shortened: as §2
# [14] = qHTS RealTime-Glo MT Cell Viability Assay in HepG2 cells - 8 hour (AID 1224873); further: nearly all actives have a fitted effect of over 55% in size
# Procedure, shortened: as §4
# [15] = qHTS RealTime-Glo MT Cell Viability Assay in HEK293 cells - 40 hour (AID 1224874); settings: RealTime-Glo luminescence; max response: stronger effect = lower value; further: nearly all actives have a fitted effect of over 50% in size
# Procedure, shortened: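 600 cells/well were plated with the nonlytic NanoLuc/prosubstrate reagent, pre-incubated 5 h, then given 23 nL of compound in DMSO. Incubation at 37 C for 40 h, with luminescence from viable-cell-reduced substrate read repeatedly from 0 h.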
# [16] = A CellTox Green Cytotoxicity Assay to monitor cytotoxicity in HepG2 cells - 16 hour (AID 1224876); further: nearly all actives have a fitted effect of over 45% in size
# Procedure, shortened: (§5)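 HepG2 cells, 600/well, preincubated 5 h with CellTox Green dye, then exposed to Tox21 compounds in DMSO at 37 C for up to 40 h. Dead-cell DNA fluorescence read at the indicated time point.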
# [17] = qHTS RealTime-Glo MT Cell Viability Assay in HepG2 cells - 32 hour (AID 1224877); further: nearly all actives have a fitted effect of over 55% in size
# Procedure, shortened: as §1
# [18] = A CellTox Green Cytotoxicity Assay to monitor cytotoxicity in HepG2 cells - 24 hour (AID 1224878); further: nearly all actives have a fitted effect of over 45% in size
# Procedure, shortened: as §5
# [19] = A CellTox Green Cytotoxicity Assay to monitor cytotoxicity in HepG2 cells - 40 hour (AID 1224879); further: nearly all actives have a fitted effect of over 40% in size
# Procedure, shortened: as §5
# [20] = A CellTox Green Cytotoxicity Assay to monitor cytotoxicity in HEK293 cells - 24 hour (AID 1224875); further: nearly all actives have a fitted effect of over 45% in size
# Procedure, shortened: as §3
# Chain of Thyrotropin receptor (Homo sapiens) (P16473 whole entry, looked up): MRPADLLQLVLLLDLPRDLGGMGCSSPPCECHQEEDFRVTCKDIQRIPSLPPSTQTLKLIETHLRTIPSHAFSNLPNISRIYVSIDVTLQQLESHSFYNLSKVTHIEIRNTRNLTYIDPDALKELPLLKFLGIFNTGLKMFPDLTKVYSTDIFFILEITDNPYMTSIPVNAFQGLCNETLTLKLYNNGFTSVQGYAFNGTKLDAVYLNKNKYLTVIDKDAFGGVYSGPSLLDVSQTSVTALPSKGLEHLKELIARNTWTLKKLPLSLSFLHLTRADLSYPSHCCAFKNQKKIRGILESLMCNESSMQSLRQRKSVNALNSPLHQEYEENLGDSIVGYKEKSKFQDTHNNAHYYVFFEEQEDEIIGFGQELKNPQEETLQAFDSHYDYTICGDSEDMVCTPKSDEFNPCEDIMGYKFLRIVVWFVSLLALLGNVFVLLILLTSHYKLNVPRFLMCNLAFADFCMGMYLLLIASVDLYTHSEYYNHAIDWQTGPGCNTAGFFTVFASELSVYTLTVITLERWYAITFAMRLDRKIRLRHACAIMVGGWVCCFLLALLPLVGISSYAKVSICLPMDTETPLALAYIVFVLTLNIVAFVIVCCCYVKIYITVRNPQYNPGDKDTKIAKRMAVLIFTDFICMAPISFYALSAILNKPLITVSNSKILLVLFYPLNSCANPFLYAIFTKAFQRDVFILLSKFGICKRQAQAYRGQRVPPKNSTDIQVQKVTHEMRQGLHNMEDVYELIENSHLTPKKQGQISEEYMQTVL
Compound,Potency [1],Potency [2],outcome [3],outcome [4],Potency [5],Potency [6],"activity change, positive = activation [7]",Potency [8],Potency [9],Potency [10],Potency [11],Potency [12],Potency [13],Potency [14],max response [15],Potency [16],Potency [17],Potency [18],Potency [19],Potency [20]
CCc1cccc2c(CCO)c[nH]c12,inactive,inactive,inactive,inactive,inactive,inactive,6.5% [at 42.5 µM] (inactive),inactive,inactive,inactive,inactive,inactive,inactive,inactive,0.292% (inactive),inactive,inactive,inactive,inactive,–
CCCc1cc(C(N)=S)ccn1,inactive,inactive,inactive,inactive,inactive,inactive,-6.09% [at 42.5 µM] (inactive),inactive,inactive,inactive,inactive,inactive,inactive,inactive,2.82% (inactive),inactive,–,inactive,inactive,inactive
NC(=O)Nc1ccccc1,inactive,inactive,inactive,inactive,inactive,inactive,8.88% (inactive),inactive,inactive,inactive,inactive,inactive,inactive,inactive,3.44% (inactive),–,inactive,inactive,inactive,inactive
CCCN1CCCC[C@H]1C(=O)Nc1c(C)cccc1C,inactive,inactive,inactive,inactive,inactive,inactive,6.18% [at 42.5 µM] (inactive),inactive,inactive,inactive,inactive,inactive,inactive,inactive,3.8% (inactive),inactive,–,inactive,–,inactive
NS(=O)(=O)c1cc(C(=O)NN2C[C@H]3[C@H]4CCC(C4)[C@H]3C2)ccc1Cl,inactive,inactive,inactive,inactive,inactive,inactive,-1.11% [at 42.5 µM] (inactive),inactive,inactive,inactive,inactive,inactive,inactive,inactive,-21.1% (inactive),inactive,–,inactive,inactive,–
ClC(Cl)(Br)Br,inactive,inactive,inactive,inactive,inactive,inactive,1.45% (inactive),inactive,inactive,inactive,inactive,inactive,inactive,inactive,-1.43% (inactive),–,inactive,inactive,inactive,–
CN1C(=O)N(C)C(O)C1O (stereo not drawn),inactive,inactive,inactive,inactive,inactive,inactive,0.239% (inactive),inactive,inactive,inactive,inactive,inactive,inactive,inactive,1.97% (inactive),inactive,–,–,inactive,inactive
CC(=O)CC(C)C,inactive,inactive,inactive,inactive,inactive,inactive,1.24% (inactive),inactive,–,–,inactive,inactive,inactive,inactive,–,inactive,inactive,inactive,inactive,–
Cc1ccc(C#N)cc1,inactive,inactive,inactive,inactive,inactive,inactive,–,inactive,inactive,inactive,inactive,inactive,inactive,inactive,6.96% (inactive),inactive,–,–,inactive,inactive
CC(C)(c1ccc(O)cc1)c1ccc(O)cc1,inactive,inactive,inactive,inactive,inactive and 103 µM (active),30.3 µM (active),-29.8% (inactive) and -30.2% (inactive),inactive,–,–,inactive,inactive and 17.7 µM (active),–,inactive,–,inactive,inactive,inactive,inactive,–
Nc1c[n+](N2CCOCC2)no1,inactive,inactive,inactive,inactive,inactive,inactive,0.251% [at 42.5 µM] (inactive),inactive,–,inactive,inactive,inactive,inactive,inactive,0.673% (inactive),–,inactive,inactive,inactive,inactive
Cc1cc2c(cc1S(N)(=O)=O)S(=O)(=O)CCC2,inactive,inactive,inactive,inactive,inactive,inactive,–,inactive,inactive,inactive,inactive,inactive,inactive,inactive,2.68% (inactive),inactive,inactive,inactive,inactive,inactive
CCCC(=O)O[C@]1(C(=O)CO)CC[C@H]2[C@@H]3CCC4=CC(=O)CC[C@]4(C)[C@H]3[C@@H](O)C[C@@]21C,inactive,inactive,inactive,inactive,inactive,inactive,–,inactive,inactive,inactive,inactive,inactive,inactive,inactive,0.181% (inactive),inactive,inactive,inactive,inactive,inactive
CC(=O)c1ccccc1O,inactive,inactive,inactive,inactive,inactive,inactive,0.43% (inactive),inactive,inactive,–,inactive,inactive,inactive,inactive,9.04% (inactive),inactive,inactive,inactive,inactive,–
CC(=O)N(CC(O)CO)c1c(I)c(C(=O)NCCO)c(I)c(C(=O)NCC(O)CO)c1I (stereo not drawn),inactive,inactive,inactive,inactive,inactive,inactive,5.17% [at 42.5 µM] (inactive),inactive,–,inactive,inactive,inactive,inactive,inactive,9.14% (inactive),–,–,inactive,inactive,inactive
